This passage reports z-score results from PubChem BioAssay AID1508600 (Functional Genomics Laboratory (NCATS/FGL), 2020).

Hit rate of the full screen: of about 53,000 sequences, about 3,700 (7%) were called active.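 Rule for the calls: active = gene knockdowns whose robust z-score for IL-1 alpha signal is at least 2 or at most -2, so actives lie on both sides; inactive = the rest.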 The entries come from a sample that favours actives as a whole.

The test is described as follows: Components of the Cytosolic LPS Sensing Pathway: Gene Identification via Genome-wide siRNA Screen.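 Note: robust z of the log signal after scaling to non-targeting control siRNA wells of the plate.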 The settings on record: RAW264.7 macrophages, IL-1a HTRF, actives lie on both sides, screened at 100 nM (by protocol), cells primed 5 h with Pam3CSK4 first. The method in brief:
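Read-out: IL-1a HTRF on supernatant, divided by plate negative-control median ×100, log-transformed and converted to robust z-score. Cells were RAW264.7 given 100 nM siRNA, Pam3CSK4-primed 5 hours, then LipidA-transfected 24 hour.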
Background: Time-resolved FRET reads energy transfer from a long-lived donor to a nearby acceptor.
As for GGUCAUAGAUGAGCUUAGUTT against Appl1, the z-score is -0.763 (inactive).

Regarding CGAAAGAGAUGAUGAUAAUTT against Arrdc3, the z-score was 0.641 (inactive).

On to GGUUGUUACCUUACUGUACTT against Olfr532, for which the z-score is 0.952 (inactive).

As to GGACUACCUGUGUAUGCUCTT against Dcaf12l1, the z-score was 1.3 (inactive).

Consider CCCACUUUGAGGAAAGCUATT against Itprip, for which the z-score was -2.46 (active).

GGAACUUUUUCAGAGCUCUTT against Senp3: the z-score is -1.6 (inactive).

As to GGUUUAAUUCUUGUCUUGUTT against Pvt1, the z-score is -0.928 (inactive).

Turning to GGAAUACGGAAUCAUGGUUTT against Ift52, the z-score was -0.0653 (inactive).

On to CCUGAAGUGGAGAUUCAACTT against Kcnj6, for which the z-score was -1.27 (inactive).

As for GGAGAUCUGUGAUGAGGUGTT against Nudt22, the z-score is 2.07 (active).

On to GCCUAAGAUCUGGACCUAATT against Timm44, for which the z-score was -0.35 (inactive).

Take GGGCAUGCUGCUUAUUGUGTT against Slc5a4b: the z-score is -0.8 (inactive).

On to GGCUAUCUUUUCAGCUUUATT against Sox30, for which the z-score is 0.212 (inactive).

For the sequence GCCGUGCAACACUUCUACATT against Esrrb, the z-score was -0.471 (inactive).

As to GGCAAUGAGACAAUUGUCATT against Cpe, the z-score was -0.638 (inactive).

As to GGUUUUCAAAGUCCUGAAUTT against Myo3a, the z-score was -1.96 (inactive).

As to GGUUUCCUGAAGUUUUCAATT against Gnaz, the z-score was 3.08 (active).

On to GGGAAGAUUUUUCUGAUCUTT against Kcnk13, for which the z-score is -1.52 (inactive).

As for CCGAAUCGUCCUAAACCAATT against Cyp11a1, the z-score is 0.284 (inactive).

Take CCGCGCCGUUGAUUCAUUUTT against Spata17: the z-score is 1.08 (inactive).

In the case of GCUGGCUUCAUUUUACUUATT against Degs1, the z-score was 0.126 (inactive).

Turning to GGACUUUGAUGUUGAAUGUTT against Rapgef1, the z-score is -0.985 (inactive).

Turning to GGUAGAAGAGAGUAUCAACTT against Commd1, the z-score was 1.28 (inactive).

With GCGCAAUGACGAUAAACUCTT against Sema3f, the z-score was 0.534 (inactive).

Turning to GAUCCCUGGAUUGUGGAGUTT against 2310057N15Rik, the z-score was 0.26 (inactive).

Regarding CCAGUAGCACGUGUUAUUUTT against Rbmy, the z-score is 0.0944 (inactive).

As for GCUGAAAACACACCUAGCATT against Gin1, the z-score is 1.19 (inactive).

Take GCACUUUGUAUGUCUAUCUTT against Tnfaip1: the z-score is 2.28 (active).

On to GGCUCUGUAUCGGAAGGCUTT against Zc3h7a, for which the z-score was 0.817 (inactive).

As to GGAUGAUUCAUUCAGUGAUTT against Adcy9, the z-score is 0.918 (inactive).

For GCAGUAGGUUGCACACAUATT against Art1, the z-score was -2.11 (active).

“GGUGGUUUAACUGGAUAUUTT against Paip2b”: the z-score is -1.95 (inactive).

For CCACUAAUAGUCGUAGAAUTT against Dand5, the z-score was 0.535 (inactive).

Consider GGAUGAGGAGAUAAAGUCUTT against Misp, for which the z-score is -0.981 (inactive).

As to CCACCACAGCUGAAGUCAGTT against Fen1, the z-score is -1.08 (inactive).

For the sequence GGCUUUGGCGAUAAGACAUTT against Glud1, the z-score is 2.29 (active).

For the sequence GGCUCACUCUCCAUUCUACTT against Asb6, the z-score was -0.902 (inactive).

Consider GGAAUUAUCUGAGCCUGUGTT against Fam193b, for which the z-score was -0.0725 (inactive).

On to GGAGGAAAAGUAGGUUUGCTT against Peli1, for which the z-score was -0.531 (inactive).

For the sequence GGAUGCUGAGCUUUCUGACTT against Fchsd1, the z-score was 0.476 (inactive).

Turning to GGAUCAACAGUCAAUUGUGTT against Tax1bp1, the z-score was -2.16 (active).

Turning to GGGACACUUUCACUUGUUCTT against Rmnd5a, the z-score was 0.159 (inactive).

Consider GGACACUCAAUGAAAUCUATT against Foxp3, for which the z-score was 1.21 (inactive).

As to GACGAUCAAGAUAUGAUGGTT against Olfr196, the z-score was 0.259 (inactive).

As for CCAUGUUAGAACUGGGACUTT against Tafa2, the z-score was 2.44 (active).

For CCUACAUCAGGUCAGCAAGTT against Mrto4, the z-score was 1.26 (inactive).

Regarding GGGAAGAAGAAAAAGAUGATT against Peak1, the z-score is -0.506 (inactive).

Consider GGAUGAAGACCCAUAUGUGTT against Ap1b1, for which the z-score was -0.287 (inactive).

In the case of GCUGUUCAAUUUGAUUACUTT against Dapp1, the z-score was 1.77 (inactive).

With GGCUGGUGCUGAAUAUCUUTT against Bnip5, the z-score is 0.507 (inactive).

As for GGAGAUUCUCCAUAACCUGTT against Rnf135, the z-score was 2.29 (active).

As for GCGUGAUUGACAACUGGUUTT against Cphx1, the z-score was 0.236 (inactive).

Consider GGAGGUAGGAAUAUGACUUTT against Klrb1c, for which the z-score was 0.0825 (inactive).

GGGUUUGGACUGAUAUACUTT against Vrk2: the z-score was -0.465 (inactive).

As for GGUGUGAGUGUCGGAAUCUTT against Islr2, the z-score was 0.138 (inactive).

As for CCACUUCUACAUACUUAAUTT against Plau, the z-score is 0.62 (inactive).

In the case of GCCAGACAAGCCUCAUUGATT against Ncapd2, the z-score was -2.2 (active).

With GGUCAACGUGUAUGUAUUUTT against Lrat, the z-score was -1.27 (inactive).

Consider GGCUAGAAUGCACAUUUUATT against Tmem65, for which the z-score is -1.26 (inactive).

GUUGUAUUUCUUUGUCCUCTT against Olfr1097: the z-score was 2.21 (active).

As to GGCUGCUUAGCUUUAAUGGTT against Ccdc177, the z-score is -0.674 (inactive).

Consider GGCUCUUAGAAAAAUGUUATT against Olfr1156, for which the z-score is -0.816 (inactive).

Consider GGAACUACAACAGAAACGATT against Cep131, for which the z-score is -1.42 (inactive).

In the case of GGACCUAAGGGAUCUAUUGTT against Col5a3, the z-score was 0.000962 (inactive).

With CCUCAAAUGGCCACACACUTT against Kcnj11, the z-score is -1.27 (inactive).

On to GGCUAUGGAACAAAGUACUTT against Sostdc1, for which the z-score is 0.838 (inactive).

On to GGCAAAAUCUCAUCAGUCCTT against Iqcc, for which the z-score was -0.131 (inactive).

As to GGUCAAAUGCACCCGAUUATT against Hoxc10, the z-score is 2.44 (active).

Turning to GGACCGCUUCAACAGUAUGTT against Tcfl5, the z-score was -0.525 (inactive).

On to GGCAGAUGAUCCCGGGAUUTT against Clvs1, for which the z-score was 0.545 (inactive).

With GGAUCAUGCAAACCAAAGCTT against 4930522H14Rik, the z-score is 0.193 (inactive).

As for GGUUCAGACCAUCUUGGAATT against Bag3, the z-score is -0.936 (inactive).

As to GAGAGCGGAGAGAUCAAAGTT against Iltifb, the z-score was 0.108 (inactive).

As for GGGAGAGUCUUGGCAACUUTT against Btbd17, the z-score was -2.12 (active).

Turning to GGGUAGGGCAGUCUACUUATT against F2r, the z-score is -0.407 (inactive).

Turning to GCUACGCAUUGAGGAGCUATT against Pkn1, the z-score was 0.168 (inactive).

On to GGAUAAGGUAGAAUUACUGTT against Slc26a4, for which the z-score is 3.06 (active).

On to GGGAAAUUUAAAAACCUGGTT against Hoxa2, for which the z-score was -0.139 (inactive).

For the sequence CCGAGGAGAACACUUGUAGTT against Opn4, the z-score is -2.54 (active).

As to CGACCACAUGAGGAUGCAUTT against Zbtb20, the z-score was -0.974 (inactive).

Regarding CCAAUGACUUCUGGUUAGATT against Tdpoz1, the z-score was 0.665 (inactive).

Consider GGAAUGUUAACAAAGAGCATT against Sgcb, for which the z-score was 0.8 (inactive).

With GGAAUAUCAGAAUACCAUCTT against Cnpy4, the z-score is 0.89 (inactive).

Take GCUCCUUUGGUUCAACAUCTT against Olfr635: the z-score was -1.78 (inactive).

For the sequence GGAAUGUUGGAAUCAAUUGTT against Gcm1, the z-score was 2.83 (active).

CCUACAGUGACCUUUCCCGTT against Apcs: the z-score is -1.22 (inactive).

“GGUGGAUGAGUUGUUCCUUTT against Adck5”: the z-score is 0.637 (inactive).

As to CCUAAUCCUGAUAAUUCCATT against Niban2, the z-score is -1.54 (inactive).

Take CCGCUGAAAAUGGAAGUUATT against Mrgprb4: the z-score is -2.21 (active).

For the sequence CGUGCAUGUGUAAGUCAGGTT against Hpvc2, the z-score is 0.68 (inactive).

For the sequence UCAAACUAGGUGCUGUUGUTT against Olfr584, the z-score is 0.998 (inactive).

Regarding CGGGACAUUCGUGAUCUUATT against Tmem114, the z-score was -2.38 (active).

As for GGAUGUCUAUUUUUGGUCATT against Esd, the z-score was -0.819 (inactive).

Regarding GGAGGAGUCCCAUAACUCATT against Cby2, the z-score was 1.05 (inactive).

As for GGCUAUACCUUGGUAGAUATT against Parvg, the z-score was -1.19 (inactive).

For GCCAAUUGAGUCGUCUAUCTT against Rps6ka1, the z-score was 2.41 (active).

CCGUGCACAACAUUGCCUATT against Qtrt1: the z-score is -0.552 (inactive).

With GCGACAAGAGGCUUUAGCATT against Selenos, the z-score is 0.692 (inactive).

Turning to “GCCAUACAUAAACUACAAUTT against Gulo”, the z-score is -0.175 (inactive).

As to GGUGGACAGGAGAAAGGAATT against Npy6r, the z-score was -0.578 (inactive).

Consider GGUAGAAUACGUGUUCCUGTT against Cacna1f, for which the z-score is 2.79 (active).

Turning to GCUGAACCUAUGAGGGAGATT against Gpank1, the z-score is 0.809 (inactive).

As for GGUUUUCCUAAAGUCAACATT against Bfar, the z-score is -2.24 (active).

For the sequence GGCAGAAAAUUGUUCUUAUTT against Cpt1a, the z-score is -1.49 (inactive).

With CCAAUGUGCUCAUGCUCUATT against Nodal, the z-score was 1.06 (inactive).

On to CCCAUGUCGUGACAUCACATT against Slc26a7, for which the z-score is -2.93 (active).

Turning to GGCCACAGAGCCAAAGAUUTT against Cdca7, the z-score is 0.808 (inactive).

As for GCUGGAAAAGUGCUGUGGGTT against Sult1c1, the z-score was -0.494 (inactive).
